Source: PubChem (several laboratories)
Shown are actives, neighbours in structure and some others; about 3.1% of the full set was active somewhere.
NCF1 inh – p47phox/p22phox peptide binding inhibitors, primary screen, biochemical, uHTS, NADPH oxidase regulatory subunit | inhibition, % at 24.7 µM | fluorescence polarization, 2 h | 220,000 compounds, 0.53% hits;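 active means inhibition above about 30%, limit read from the data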;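 further: 0% = p47phox with labelled peptide and 100% = labelled peptide alone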
14-3-3 Bad inh – inhibitors of 14-3-3 zeta/Bad binding, primary screen, biochemical, TR-FRET, bovine 14-3-3 zeta; TR-FRET 14-3-3zeta/Dy647-pBad peptide displacement, 1 h; inhibition, % at 21.7 µM; 14-3-3 protein zeta/delta (Bos taurus), P63103; 220,000 compounds, 0.71% hits;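 active means inhibition above about 70%, limit read from the data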;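 further: 0% = full 14-3-3 plus peptide FRET controls and 100% = background without 14-3-3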
Mcl1 Bid PPI – Mcl-1/Bid binding inhibitors, primary screen, biochemical, TR-FRET, 1536-well | Induced myeloid leukemia cell differentiation protein Mcl-1 (Homo sapiens), Q07820 | TR-FRET Mcl-1/Bid-Dy647 peptide binding | inhibition, % at 21.7 µM | 220,000 compounds, 0.97% hits | AID 1021, 2008;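 active means compounds that cut the binding signal by more than half at the single screening dose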;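 further: His-tagged Mcl-1 with europium anti-His antibody binding Bid BH3 peptide; 0% = Mcl-1 plus peptide wells and 100% = peptide-only wells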
Target sequence (Q07820 whole entry, looked up): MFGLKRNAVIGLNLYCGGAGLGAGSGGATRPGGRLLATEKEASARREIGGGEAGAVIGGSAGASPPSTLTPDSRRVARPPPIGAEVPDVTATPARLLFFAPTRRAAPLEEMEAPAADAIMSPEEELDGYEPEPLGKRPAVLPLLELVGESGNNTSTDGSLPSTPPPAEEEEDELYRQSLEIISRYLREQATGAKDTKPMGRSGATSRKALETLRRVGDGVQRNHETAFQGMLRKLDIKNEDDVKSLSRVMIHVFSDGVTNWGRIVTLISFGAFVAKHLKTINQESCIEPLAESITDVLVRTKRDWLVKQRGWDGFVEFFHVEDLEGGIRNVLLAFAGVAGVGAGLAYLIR
Bim-Mcl-1 – inhibitors of Bim peptide binding to Mcl-1, primary screen, biochemical, bead-based flow cytometry, multiplex. Induced myeloid leukemia cell differentiation protein Mcl-1 (Homo sapiens), Q07820. inhibition, % at 10 µM. Bim peptide-Mcl-1 binding. 190,000 compounds, 0.1% hits. AID 1009, 2008; in the data active means inhibition above about 40%;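 further: 0% = no compound tracer wells and 100% = peptide blocker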
Mcl1 Noxa PPI – Mcl-1/Noxa binding inhibitors, primary screen, biochemical, TR-FRET, 1536-well | Induced myeloid leukemia cell differentiation protein Mcl-1 (Homo sapiens), Q07820 | TR-FRET Mcl-1/Noxa peptide binding, 2 h | 220,000 compounds, 1.5% hits | inhibition, % at 21.7 µM;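 active means compounds that cut the protein-peptide binding signal by more than 50% relative to plate controls in a single-dose test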;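 further: His-tagged Mcl-1 with rhodamine Noxa BH3 peptide and terbium anti-His antibody; 0% = Mcl-1 plus Noxa peptide wells and 100% = peptide-only wells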
* marks the source's active call; other numbers are inactive results; nt = not tested or not shown; [ ] = dose if it differs, or a comment.

SMILES	NCF1 inh	14-3-3 Bad inh	Mcl1 Bid PPI	Bim-Mcl-1	Mcl1 Noxa PPI
CN1/C(=C\C=N\O)C(C)(C)c2ccccc21	-29.4	-11.7	-12.1	0.0	6.8
CCS(=O)(=O)N1N=C(c2cccc(NS(C)(=O)=O)c2)CC1c1ccc(C)cc1 (stereo not drawn)	-227.5	6.7	0.0	-6.0	20.2
CCOC(=O)N1CCC(N(CCN(C)C)C(=S)Nc2ccc(OCC)cc2)CC1	15.9	-4.1	-41.9	-4.0	10.4
COc1ccc(Cn2c(SCc3cc(C)ccc3C)nc3cc(OC)c(OC)cc3c2=N)cc1	66.4*	-2.4	4.6	-6.0	19.1
N#Cc1c(-c2ccccc2)nc(-c2ccccc2)nc1N1CCOCC1	-16.7	5.0	50.9*	-1.0	23.8
Cc1ccc(NC(=O)CS(=O)CC(=O)N(c2ccc(C)cc2)C(C)C(=O)NC2CCCCC2)cc1 (stereo not drawn)	0.6	-10.6	-3.9	13.0	2.5
COc1ccccc1NC(=O)CSc1nnc(CCC(=O)Nc2ccccc2F)n1C	-2.5	-0.7	-12.0	nt	7.9
CCOC(=O)c1ccc(Nc2ncnc3ccccc23)cc1	-6.7	1.0	19.6	0.0	24.2
Cc1nnc(SCC(=O)N2N=C(c3ccc(Cl)cc3)CC2c2ccco2)[nH]c1=O (stereo not drawn)	-53.0	-10.9	-64.4	4.0	53.3*
COc1ccc(N2CCN(c3cnc4ccccc4n3)CC2)cc1	-2.2	45.9	-15.9	3.0	59.0*
O=C(O)CSc1cc(NS(=O)(=O)c2cccc([N+](=O)[O-])c2)c2ccccc2c1O	11.4	85.7*	15.8	nt	76.2*
COC(=O)c1c(NC(C)=O)sc2c1CCCCC2	-10.2	-14.4	-18.1	-5.0	6.0
Cc1cc(NC(=O)CSc2nc3ccccc3c(=O)n2Cc2ccc(F)cc2)no1	23.2	73.7*	56.7*	-1.0	-180.3
COc1ccc(/C=N/NC(=O)c2ccc(O)cc2O)cc1CSc1ccccn1	-36.4	8.4	-20.0	0.0	98.2*
COc1cc(NC(=O)c2ccc3c(=O)n(Cc4ccco4)c(=S)[nH]c3c2)cc(OC)c1OC	15.4	34.8	51.7*	-2.0	42.6
CSc1cnn(-c2ccccc2)c(=O)c1SC	-3.1	-4.4	-22.7	0.0	nt
COc1ccccc1N1C(=O)C2CC(C)=C(C)CC2C1=O (stereo not drawn)	-7.1	-7.2	1.5	1.0	13.9
O=C1c2ccccc2C(=O)N1CCCCN(C(=O)c1ccco1)c1ccc(Cl)cc1	-28.6	18.6	-3.8	-3.0	21.1
CC1(C)CC(=O)C(C(=O)C2CCN(S(=O)(=O)c3ccccc3)CC2)C(=O)C1	-3.0	71.1*	-6.7	-5.0	8.4
CNc1ccc(/C=C/C(=O)c2ccc3c(c2)OCCO3)cc1[N+](=O)[O-]	-26.8	-0.2	-13.6	-5.0	-12.9
CC(C)(O)C#Cc1ccc(C(=O)N2CCN(c3ccc(Cl)cc3)CC2)cc1	-6.5	-9.9	-10.4	0.0	-24.6
Cc1cccc(SCC(=O)Nc2ccccc2[N+](=O)[O-])c1	-4.5	-5.4	-13.1	-2.0	-7.6
Cc1ccc(-c2nc3s/c(=C\c4ccco4)c(=O)n3n2)cc1	-19.9	-4.1	22.0	-3.0	52.1*
O=C1N/C(=C/c2ccc(Br)cc2)C(O)=C1C=NCc1ccccc1	10.4	15.2	53.7*	-3.0	22.6
COc1cc(/C=C2\SC(c3ccccc3)=NC2=O)cc(Cl)c1O	-25.8	-23.8	-75.2	0.0	73.3*
COC(=O)N/N=C/c1cc(OC)c(O)c([N+](=O)[O-])c1	-3.6	-17.5	-22.5	-3.0	32.5
Cn1c(=O)c2c(nc(N/N=C/c3ccc(OC(=O)c4ccco4)cc3)n2Cc2ccc(F)cc2)n(C)c1=O	9.1	52.9	59.3*	-10.0	47.7
CCOCC(=O)Nc1ccc(S(=O)(=O)N2CCOCC2)cc1	-2.2	-8.9	1.5	1.0	11.6
Cn1c(=O)n(C)c2cc(S(=O)(=O)O)ccc21	-12.7	73.9*	-4.0	0.0	2.0
O=C(Nc1nc2ccc([N+](=O)[O-])cc2s1)c1ccco1	5.8	49.1	16.6	-1.0	55.8*
